Source: PubChem BioAssay (NCI)
This is part of a sample that, as a whole, favours compounds with a hit. Of some 83,000 tested, about 20% had one in any assay.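 Treatment: one concentration, 48 hours, 96-well format. Scoring: percent growth, with anything below 10 considered active.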 The source made the active and inactive calls.

Test system: MDA-MB-468 breast
Experiment: NCI-60 one-dose screen, 48 h (100 = growth as untreated, 0 = no growth, -100 = all killed)
Settings: 10 µM unless noted

Structure (SMILES)	growth
COc1ccccc1N1CCCCC1	118% (inactive)
c1ccc(-c2n(Cc3ccc4ccccc4n3)c3ccccc3[n+]2Cc2ccc3ccccc3n2)cc1	-34.3% (active)
C#CCN1C(=O)/C(=c2\sc3n(c2=O)NC2C(N=3)N(CC)C(=O)N2CC)c2ccccc21 (configuration not stated)	10.8% (inactive)
CCCCCCCCCCCCCCCCC(Br)C(=O)O (configuration not stated)	96% (inactive)
COc1c2occc2c(OC)c2c(=O)c(-c3cc(-c4ccc(F)cc4)c(C#N)c(N)n3)c(C)oc12	26.4% (inactive)
CO[C@]12C=C/C(=C(/C(=O)OCc3cccnc3)C(=O)CCCCCCCC[C@]3(OC)C=C/C(=C(/C(=O)OCc4cccnc4)C(=O)CCCCCCCC1)O3)O2	-50.5% (active)
COc1ccc(C(=O)c2nc3ccccc3n2CC(=O)c2ccc(Cl)cc2)cc1	33.8% (inactive)
COc1cc2cc(Oc3ccc(NC(=O)c4cc(C(F)(F)F)cc(C(F)(F)F)c4)cc3)c(C)nc2cc1OC	22.8% (inactive)
Nc1nc(-c2ccc(Cl)cc2)cc(-c2cc3ccccc3oc2=O)n1	94% (inactive)
CC(C)(C)CC(C)(C)n1nnnc1C(Nc1ccccc1)c1cc2cccc3ccc4cccc1c4c32 (configuration not stated)	86.5% (inactive)
COC1=CC(c2ccc[nH]2)=N/C1=C\c1[nH]c(C)c(C(=O)OCCn2cc(CCC[C@@H]3Cc4cc(O)ccc4C4CC[C@]5(C)[C@@H](O)CC[C@H]5C43)nn2)c1C (some centres not stated)	78% (inactive)
COc1ccc(-c2nc(SCCC(C)C)nc(N/N=C\c3ccc(O)cc3)c2C#N)cc1	88.8% (inactive)
